About 7,600 (2.4%) of roughly 320,000 compounds were called active. A call without a number means that no potency is given here. About 3% were inconclusive and are not listed. The call rests on the fitted dose curve; in most records, active means well fitted activation curve with a large enough effect; inconclusive means small, poorly fitted or top-dose-only effect; inactive means no such curve, though single readings can be large or run the other way. This excerpt belongs to a sample that is enriched for actives.
Assay: qHTS Assay for NPC1 Promoter Activators; further: nearly all actives have a fitted effect of over 60% in size;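 on activation: reporter is driven by a mutant NPC1 promoter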
Details: Huh7 NPC1 promoter luciferase reporter, 24 h; series mostly up to 9.22 µM
How it was run: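 In 1536-well qHTS, Huh7 cells harboring an NPC1 promoter–luciferase construct received compound for 24 h; activation was quantified by luminescence following luciferase reagent addition.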
Potency means the concentration at half of the fitted maximal effect.

Row | SMILES | Potency | activation
1 | CNS(=O)(=O)c1cccc(C(=O)OCCCC(=O)c2ccccc2)c1 | inactive | –
2 | COc1cc(C(=O)Nc2ncccc2C)ccc1OCC(=O)N1CCOCC1 | inactive | –
3 | CCOc1ccccc1-c1cc(C(=O)N2CCOCC2)c2ccccc2n1 | inactive | –
4 | C(=N/Nc1cc(N2CCOCC2)nc(N2CCOCC2)n1)/c1ccccc1 | inactive | –
5 | COc1ccccc1N1CCN(/N=C/c2ccc(O)cc2O)CC1 | 2820 nM (active) | –
6 | COc1cccc2cc(C(N)=O)/c(=N\NC(=O)c3ccccc3)oc12 | 2820 nM (active) | –
7 | CCCCNC(=O)Cn1nc(C)c(S(=O)(=O)N2CCOCC2)c1C | inactive | –
8 | O=C1C=C(c2ccnc3cc(Cl)ccc23)C[C@@H](c2ccc3c(c2)OCO3)C1 | inactive | –
9 | CC(=O)c1ccc(S(=O)(=O)N2CCN(C(=O)/C=C/c3ccc4ccccc4n3)CC2)cc1 | inactive | –
10 | COc1ccc(S(=O)(=O)N2CCOCC2)cc1C(=O)Nc1nc2ccccc2s1 | inactive | –
11 | Nc1cccc(CCc2nc3ccccc3[nH]2)c1 | inactive | –
12 | Cc1ccc2c(c1)C1CN(C)CCC1N2S(=O)(=O)c1cccc(F)c1 (stereo not drawn) | inactive | –
13 | Cc1c(C(C)CCCO)oc(=O)c2c1Oc1c(C)c(C(C)C[C@@H](C)O)oc(=O)c1C2 (stereo partly drawn) | inactive | –
14 | CCOc1ccc2nc(C(=O)N3CCCC(C)C3)sc2c1 (stereo not drawn) | 2000 nM (active) | –
15 | Cc1ccc(C(=O)CNc2ccc(F)cc2)cc1 | inactive | –
16 | Cc1cc(C)cc(NC(=O)c2cccc(NC(=O)C3C4CC5OC(=O)C3C5C4)c2)c1 (stereo not drawn) | inactive | –
17 | O=C(c1cc(-c2ccc(F)cc2)on1)N1CCN(c2ccc(F)cc2)CC1 | inactive | –
18 | CC(C)CN(C(=O)CSc1nncn1C)C1CCS(=O)(=O)C1 (stereo not drawn) | inactive | –
19 | Cc1nnc(NC(=O)/C=C/c2ccco2)s1 | 2510 nM (active) | –
20 | CCN(C(=O)CSc1nc(N)cc(=O)[nH]1)C1CCS(=O)(=O)C1 (stereo not drawn) | inactive | –
21 | COc1ccc(CNC(=O)CN2C(=O)NC3(CCCc4sccc43)C2=O)cc1 (stereo not drawn) | inactive | –

Row | SMILES | Potency | activation
22 | COc1ccc(C2/C(=C(/O)c3ccccc3)C(=O)C(=O)N2C)c(OC)c1 (stereo not drawn) | inactive | –
23 | CCOc1ccc2nc(N(CCN(C)C)C(=O)c3ccc4ccccc4c3)sc2c1 | inactive | –
24 | CCCCCC(=O)Nc1ccc(-c2cn3cccnc3n2)cc1 | inactive | –
25 | COc1ccccc1C1=CC(=O)C[C@H](c2ccc(F)cc2)C1 | inactive | –
26 | O=S(=O)(Nc1cc(Cl)ccc1N1CCOCC1)c1ccccc1Cl | inactive | –
27 | Cc1c(/C=N\NC(=O)c2cc3ccccc3o2)c2ccccc2n1C | inactive | –
28 | O=C(O)C1CCN(C(=O)OCc2ccccc2)CC1 | 2000 nM (active) | –
29 | O=C(NNC(=O)c1ccco1)Nc1ccccc1 | inactive | –
30 | C/C(=N\NC(=O)c1ccc(NS(=O)(=O)c2cccs2)cc1)c1ccc2ccccc2c1 | inactive | –
31 | O=C(Nc1ccccc1)c1nnsc1S(=O)(=O)c1ccc(Cl)cc1 | inactive | –
32 | Cc1cc(C)nc(NC(=O)/C=C/c2ccc(Cl)cc2)n1 | inactive | –
33 | Cc1nc(N2CCCCC2)sc1C=O | inactive | –
34 | O=C(Nc1ccc([N+](=O)[O-])cc1)OCCc1ccccn1 | 3550 nM (active) | –
35 | CCC(=O)N(CCc1ccccc1)Cc1cc2cc(C)ccc2[nH]c1=O | inactive | –
36 | CC(C)C(=O)Nc1ccc2oc(=O)ccc2c1 | inactive | –
37 | COC(=O)c1cc(OC)c(OC)cc1NC(=O)CSc1ccc(C)cc1 | inactive | –
38 | O=C(Nc1ccc(C(F)(F)F)cc1)c1cccc(-n2cnnn2)c1 | inactive | –
39 | Cc1c(C(=O)NNC(=O)c2ccncc2)oc2ccccc12 | inactive | –
40 | O=C(Nc1ccc2oc(-c3ccc4ccccc4c3)nc2c1)c1cccs1 | 891 nM (active) | –
41 | O=C(OCC(=O)N1CCCCCC1)c1cnc(Cl)c(Cl)c1 | inactive | –
42 | O=C(NCC1CCCO1)c1cc2c(s1)CCCC2 (stereo not drawn) | – | 12.7% [at 1.84 µM] (inactive)

Row | SMILES | Potency | activation
43 | O=C(NCCC1=CCCCC1)c1ccc(-n2cncn2)cc1 | 3550 nM (active) | –
44 | O=C(/C=C/c1ccc(Cl)cc1)Nc1ccc(S(=O)(=O)Nc2ncccn2)cc1 | inactive | –
45 | COc1ccccc1-c1oc2ccccc2c1C#CCCCCO | inactive | –
46 | O=C1COc2ccc(C(=O)CSc3ccc(Br)cc3)cc2N1 | inactive | –
47 | Nc1c(C(=O)NCc2ccccc2)sc2nc3c(cc12)C(=O)CCC3 | inactive | –
48 | FC(F)Oc1ccccc1C1CC(c2ccc(Br)s2)Nc2ncnn21 (stereo not drawn) | inactive | –
49 | Cc1ccc2cc(/C=N/Nc3ccc(C(=O)O)cc3)c(Cl)nc2c1 | 1120 nM (active) | –
50 | CC(=O)Nc1cccc(-c2csc(Nc3cccc(C)n3)n2)c1 | 708 nM (active) | –
51 | COc1cc(C(=O)N2C(=O)c3cccc(N)c3C2=O)cc(OC)c1OC | inactive | –
52 | COC(=O)c1c(NC(C)=O)sc(C(=O)Nc2ccccc2OC)c1C | inactive | –
53 | Cc1ccnc(NC(=O)CNC(=O)c2ccccc2)c1 | inactive | –
54 | Cc1ccc(CNC(=O)CC(NC(=O)c2ccccc2)c2ccccc2)cc1 (stereo not drawn) | inactive | –
55 | COc1ccc(S(=O)(=O)N(C)C)cc1NC(=O)CSc1ncccn1 | inactive | –
56 | CC(=O)c1ccc(N2Cc3ccccc3C2)cc1 | 2510 nM (active) | –
57 | COc1ccc(Br)cc1C(=O)NC(=S)Nc1cc(-c2nc3ccccc3[nH]2)ccc1C | inactive | –
58 | Cc1ccccc1OCCC(=O)OCC(=O)NCCc1ccc(S(N)(=O)=O)cc1 | inactive | –
59 | CCN(CC)S(=O)(=O)c1ccc(CNC(=O)CN2C(=O)NC3(CCc4ccccc43)C2=O)cc1 (stereo not drawn) | inactive | –
60 | Cc1ccccc1-c1n[nH]c(=S)n1C | inactive | –
61 | CC1Cc2ccccc2N1S(=O)(=O)c1cccc(C(=O)NCC(c2ccco2)N2CCCC2)c1 (stereo not drawn) | inactive | –
62 | CCN1/C(=C/C(=S)Nc2ccccc2)Sc2ccccc21 | 3980 nM (active) | –
63 | CCN(c1ccccc1)S(=O)(=O)c1cccc(C(=O)NCc2ccccc2CN2CCOCC2)c1 | inactive | –
